From PubChem BioAssay
The list is not random: actives were taken first. Their share in the collection is about 8%.
HCV inh = blocks hepatitis C virus | Huh7.5.1 HCVcc-Cre infection, luciferase reporter, 44 h | Potency, µM (titrated, usually from 41.8 µM), without a hit: top-dose activity change, negative = inhibition, usual class: inhibitors | hit rate 3.4% among 340,000; active = well fitted inhibition curve with a large enough effect; inconclusive = small, poorly fitted or top-dose-only effect, or another doubt; inactive = no such curve, though single readings can be large or run the other way; note: potency is the fitted concentration of half-maximal effect; % is set by controls: 0 for no effect and ±100 for the full control effect
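Cells (1,000/well) were plated 4 h before compound, then infected with HCVcc-Cre virus (~0.5 moi). After 44 h further culture, infection was read as luciferase luminescence following a 15 min substrate incubation at room temperature.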
FMDV inh = blocks foot and mouth disease virus; FMDV antiviral cell-based qHTS; Potency, µM (series often up to 57.9 µM), for the others: at the highest dose activity change, negative = inhibition, usual class: inhibitors; hit rate 1.2% among 410,000; AID 1159524; calls by dose curve; tested in HEK293T cells; note: read-out not given here; potency is the fitted concentration of half-maximal effect; % is set by controls: 0 for no effect and ±100 for the full control effect; nearly all actives have a fitted effect of over 45% in size
LASV entry inh = blocks Lassa virus binding to or entry into cells; AID 540256; hit rate 1.2% among 300,000; Potency, µM (top dose mostly 37.9 µM), for inactives: top-dose activity change, negative = inhibition, hits mostly inhibitors; Lassa virus pseudotype entry inhibition, cell reporter; calls by dose curve; tested in HEK293 cells; note: potency is the fitted concentration of half-maximal effect; % is set by controls: 0 for no effect and ±100 for the full control effect; nearly all actives have a fitted effect of over 50% in size
HCMV inh = human cytomegalovirus inhibition. HFF cells, HCMV-luciferase reporter, 72 h; active compounds read low. activity change, negative = inhibition, % at 57.5 µM. hit rate 4.5% among 410,000. AID 1259415; in the data active = activity change below about -60%; inconclusive = no clear call, values can overlap the other calls; inactive = above about -39%; note: % is set by controls: 0 for no effect and ±100 for the full control effect
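After 16 h attachment at 37C, HFF cells received test compound and HCMV-luciferase (1 PFU/cell); reporter luminescence read 72 h later, data normalized against buffer-only and known inhibitor Salinomycin.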
SARS PLP yeast = inhibitors of SARS-CoV papain-like protease in yeast. S. cerevisiae expressing SARS-CoV PLpro, growth rescue. Potency, µM (top dose mostly 32.9 µM), without a hit: top-dose activity, positive = growth rescue, actives largely listed as activators. hit rate 0.19% among 330,000. AID 485353; calls by dose curve; note: potency is the fitted concentration of half-maximal effect; 0% is about no effect; nearly all actives have a fitted effect of over 55% in size
MARV entry inh = blocks Marburg virus binding to or entry into cells; Marburg virus pseudotyped entry inhibition, cell reporter; Potency, µM (highest dose often 37.8 µM), inactives show top-dose activity change, negative = inhibition, most hits filed as inhibitors; hit rate 1.8% among 300,000; AID 540276; calls by dose curve; tested in HEK293 cells; note: potency is the fitted concentration of half-maximal effect; % is set by controls: 0 for no effect and ±100 for the full control effect
* marks the source's active call; other numbers are inactive results; ? = inconclusive; / = no result given; ! = repeats disagree; [ ] = dose if it differs, or a comment.

SMILES	HCV inh	FMDV inh	LASV entry inh	HCMV inh	SARS PLP yeast	MARV entry inh
CCN(CC)C(=O)CSc1nc2c(sc(=S)n2CC)c(=O)n1-c1ccccc1	-29.0%	?	-12.0%	-71.6*	-2.7%	-9.6%
COC(=O)c1ccc2c(c1)c(-c1ccccc1)c(-c1ccccc1)n2C	7.08µM*	?	/	-12.1	5.3%	/
Cc1ccc(C(=O)NCc2ccc(N(C)C)cc2)cc1NC(=O)c1nsc2ccccc12	/	0.7%	5.01µM*	33.2	/	/
CN1CCc2c(sc(NC(=O)C3COc4ccccc4O3)c2C(N)=O)C1 (stereo not drawn)	/	15.6%	?	-62.6*	1.9%	16.5%
O=C(O)c1cccc(NC(=O)c2ccc3c(c2)C(=O)N(CC2CCCO2)C3=O)c1 (stereo not drawn)	2.1%	15.8µM*	-9.3%	-108.4*	-0.5%	-7.3%
CCN(C(=O)Cc1c(C(=O)O)c(C)cn1C)c1cccc(Cl)c1	/	-19.6%	2.6%[46.1 µM]	10.9	/	/
Cc1nc(C)c(-c2csc(Nc3cccc(O)c3)n2)s1	25.1µM*	31.7%	-16.2%	38.5	-0.2%	?
COc1ccc(-c2cc(C3CCN(c4cc(Cl)nc(N)n4)CC3)[nH]n2)cc1	?	22.4µM*	?	-60.2*	-12.1%	9.2µM*
O=C(CN1C(=O)C(=O)N(C2CCCC2)C1=O)Nc1ccc(N2CCOCC2)cc1	-11.8%	-1.9%	?	-6.3	2.5%	12.3%[46.1 µM]
Cc1ccc(NC(=S)NCC2CCN(C(C)c3ccccc3)C2)cc1C (stereo not drawn)	-11.7%	-2.8%	/	-62.8*	2.6%	/
CCN(C)c1cc2c(c3c1ccn3C)C1CCC2C1 (stereo not drawn)	/	-11.6%	12.9%[46.1 µM]	-1.2	/	/
COc1ccc2c(c1)/C(=N/OC(=O)c1cccs1)CCC2	-13.2%	-8.6%	-2.3%	-13.4	-20.8%	20.8%[46.1 µM]
COCC(=O)Nc1cc(C(=O)N2CCN(c3ccccc3)C(=O)C2)cc2nc(-c3ccccc3)n(C)c12	/	0.3%	/	/	/	/
COc1ccc(C(=O)NCC(c2ccco2)S(=O)(=O)c2cccs2)cc1OC (stereo not drawn)	/	-16.1%	-7.2%[46.1 µM]	19.0	/	/
CCc1cccc(NC(=O)c2ccc(NC(=O)N3CCSc4ncccc43)cc2)c1	/	28.2µM*	-13.6%[46.1 µM]	0.0	/	/
CC(C)(C)c1ccc(-c2noc(CCC(=O)Nc3cccnc3)n2)cc1	?	-23.0%	?	-74.8*	-0.7%	?
COc1ccc(N(C)S(=O)(=O)c2cccc(C(=O)Nc3ccc(-n4cnnn4)cc3)c2)cc1	?	39.8µM*	-17.2%	?	0.3%	?
Clc1ccc(/C=C/c2nc(Cl)c(-c3ccc(Cl)cc3)c(Cl)n2)cc1	24.7%	-13.7%	/	-27.2	1.8%	/
CCCC(=O)Nc1c(-c2ccccc2Cl)c(=O)c2ccccc2n1C	11.4%	-13.6%	/	32.2	-4.0%	/
C=CC[C@@H]1C=CC(ON=CC[C@@H]2C=C[C@@H](OC(C)=O)[C@@H](COC(C)=O)O2)[C@H](CO)O1 (stereo partly drawn)	/	/	/	/	/	4.2%[14.2 µM]
CCOC(=O)N1CCN(C(=O)C2CCCN(S(=O)(=O)c3cc(C)ccc3OC)C2)CC1 (stereo not drawn)	6.4%	/	3.0%	19.7	3.6%	10.0%
COC(=O)c1cc(C)nc2c1c(=O)nc(SCc1c(C)cc(C)cc1C)n2C1CC1	/	?	-20.4%[46.1 µM]	10.4	/	/
Cc1ccc(NC(=O)CCNC(=O)c2ccccc2Cl)cc1S(=O)(=O)N1CCCCCC1	?	?	/	-9.1	14.9%	/
Cc1cc(C)c(/C=N/NC(N)=O)c(C)c1/C=N/NC(N)=O	5.2%	6.7%	-0.8%	?	1.6%	?
Cc1ccc(OCC(=O)NNc2c3ccccc3nc3ccccc23)cc1	1µM*	?	?	-95.0*	-23.3%	?
SMILES	HCV inh	FMDV inh	LASV entry inh	HCMV inh	SARS PLP yeast	MARV entry inh
Cc1nc(CC(=O)Nc2nc(C(C)(C)C)cs2)cs1	-7.6%	-12.6%	?	-17.9	11.7%	?
CC(C)(C)[Si](C)(C)OCc1ccc(-c2c3c(cc4ccc(Cl)cc24)CCC3=O)cc1	/	/	/	0.6	/	/
CC(C)OC(=O)n1c(=S)oc2ccccc21	9.4%	/	-20.9%	22.0	-35.4%	?
CCc1cc2cc(C)ccc2nc1SCC(=O)N1CC(=O)Nc2ccccc21	7.08µM*	-20.0%	/	?	-5.0%	?
COc1ccc(CNC(=O)Nc2nnc([C@@H]3C[C@H](O)[C@@H](CO)O3)s2)cc1	/	-4.7%	/	-83.0*	/	/
CCN1CCN(c2nc(Nc3ccc(C)c(C)c3)nc(N)c2[N+](=O)[O-])CC1	0.5%	1.6%	-3.6%	-6.0	-1.9%	16.4µM*
C/C(CC(=O)NC1CCCCC1)=N\NC(=O)COc1ccc(C)cc1Br	-1.2%	5.8%	/	-4.3	1.8%	/
C[C@]12C=CC(=O)C=C1CC[C@@H]1[C@@H]2C(=O)C[C@@]2(C)[C@H]1CC[C@]2(O)C(=O)COC(=O)CCC(=O)O	3.4%	-5.1%	19.5%[46.1 µM]	-13.2	2.5%	-3.4%[46.1 µM]
COc1ccccc1CC(=O)Nc1ccc2nc(N3CCC(C)CC3)cc(C)c2c1	/	0.0%	?	-6.7	/	-26.1%[46.1 µM]
O=C(Oc1ccc(F)cc1)c1cccnc1	1.9%	-10.9%	/	-3.9	-0.7%	/
COc1cccc(N/C(SCc2ccccc2Cl)=C(/C#N)C(=O)NCc2cccs2)c1	-3.7%	12.7%	?	-39.2	21.0%	?
COc1ccc(CNC(=O)Nc2nnc([C@H]3C[C@H](O)[C@@H](CO)O3)s2)cc1	/	-16.1%	/	-97.2*	/	/
COc1ccc(-c2ccc3[nH]c4c(c3c2)CCN2C[C@@H]([C@H](C)O)[C@@H](N(C)C(=O)Nc3cc(Cl)cc(Cl)c3)C[C@@H]42)cc1	/	0.0%	/	-24.6	/	/
COc1ccc(-n2cc(CNC3CCC(O)CC3)c(-c3cccc(F)c3)n2)cc1 (stereo not drawn)	-8.5%	-13.5%	-17.3%	-27.4	-0.2%	17.8µM*
Cc1c(C(=O)NN)nn(-c2ccc(Cl)cc2)c(=O)c1C#N	14.1µM*	12.6µM*	-23.4%	-36.5	1.2%	?
S=c1[nH]nc(COc2ccccc2)n1/N=C/c1ccc(Br)s1	0.1%	-9.8%	?	-19.4	9.4%	20.8%
Cc1ccc(CNC(=O)C2CCCN(Cc3nc(-c4cccc(C)c4)oc3C)C2)cc1 (stereo not drawn)	/	?	0.1%[46.1 µM]	-11.2	/	-13.7%[46.1 µM]
Fc1ccc(C(Nc2ccccc2Cl)c2nnc(-c3ccccc3Cl)o2)cc1 (stereo not drawn)	/	-14.2%	-25.6%[46.1 µM]	-4.3	/	?
Cc1cc(NC(=O)c2coc(=O)c(Br)c2)ccc1C(C)C	8.1%	1µM*	1.6%	51.4	-2.5%	?
COc1ccc(Cl)cc1NC(=O)CN(C)C(=O)C1CC(=O)N(Cc2ccc(C)cc2)C1 (stereo not drawn)	31.6µM*	-7.7%	2.7%	-4.4	/	-0.8%[46.1 µM]
CN(C)S(=O)(=O)c1cccc(NC(=O)c2ccc3c(c2)OCCO3)c1	?	-6.8%	11.7%	-3.1	2.7%	-16.5%
C[C@]12CCCC3=CC(=O)C=CC31OCC2 (stereo partly drawn)	/	/	/	-0.4	/	/
Cc1cccc(NC(=O)Cn2cc(C(=O)c3ccco3)c3ccccc32)c1C	/	0.0%	-24.7%[46.1 µM]	-87.5*	/	?
CCOc1ccccc1C(=O)Nc1cc(C(=O)NCCc2ccccc2)ccc1Cl	2.51µM*	/	-16.2%	-10.1	-3.9%	4.6%
